# A selection: hits, their analogues and other compounds. The true share with any hit is near 3.5%.
# GPR151 activ = activators of human GPR151; Q8TDV0; PathHunter beta-arrestin GPR151 cells, luminescence; activation, % at 11.2 µM; actives 1% (n = 650,000); AID 1508602; in the data active = activation above about 4.9%;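 also: 0% = median of compound wells and 100% = cells with positive control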
# MITF inh = human MITF inhibition, primary screen | actives 0.91% (n = 650,000) | AlphaScreen MITF homodimerization, bead proximity signal | inhibition, % at 2.6 µM | O75030; in the data active = inhibition above about 50%;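 also: 0% = vehicle wells with protein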
# Target sequence (O75030 whole entry, looked up): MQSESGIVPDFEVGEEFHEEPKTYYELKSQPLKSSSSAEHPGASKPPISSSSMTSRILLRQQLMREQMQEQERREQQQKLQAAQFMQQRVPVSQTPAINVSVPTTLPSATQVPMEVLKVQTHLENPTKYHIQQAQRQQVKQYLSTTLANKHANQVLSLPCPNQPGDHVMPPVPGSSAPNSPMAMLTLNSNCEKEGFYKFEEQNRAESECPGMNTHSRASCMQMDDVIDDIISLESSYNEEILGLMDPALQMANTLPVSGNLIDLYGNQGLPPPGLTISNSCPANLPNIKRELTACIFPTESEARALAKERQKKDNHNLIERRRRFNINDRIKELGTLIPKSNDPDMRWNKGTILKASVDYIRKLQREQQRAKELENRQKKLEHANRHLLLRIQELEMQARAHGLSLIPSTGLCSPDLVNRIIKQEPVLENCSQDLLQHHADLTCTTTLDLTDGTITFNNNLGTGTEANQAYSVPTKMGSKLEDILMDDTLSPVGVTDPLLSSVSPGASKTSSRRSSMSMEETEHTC
# TEAD-YAP block = TEAD-YAP interaction inhibition; HEK-TIYL cells, TEAD-Gal4/YAP UAS-luciferase luminescence; inhibition, % at 9.12 µM; actives 1.4% (n = 640,000); AID 1259422; in the data active = inhibition above about 32%;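 also: 0% = median of test compound wells and 100% = reference inhibitor wells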
# FBW7 activator = activators of human E3 ligase FBW7. AlphaScreen FBW7–phospho-cyclin E peptide binding, activator screen. actives 0.13% (n = 650,000). Q969H0. normalized activity (activation), % at 26.1 µM; in the data active = normalized activity above about 1.9%;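 also: purified mutant Fbw7 with reduced substrate affinity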
# Active calls of the source: *; . = no result shown.
SMILES,GPR151 activ,MITF inh,TEAD-YAP block,FBW7 activator
COc1nc(NCCCN2CCCC2=O)nc(-c2ccc(C(=O)N3CCN(C)CC3)cc2)n1,3,2,4,0
O=C1/C(=C/C=C/c2ccco2)CCC/C1=C\C=C\c1ccco1,0,64*,-2,0
COc1ccc(Br)cc1/C=N/NC(=O)CNc1ccccc1C,0,-7,-4,0
CCOC(=O)C1=C(C)NC2=C(C(=O)CC(c3ccccc3)C2)C1c1cc(OC)ccc1OC (configuration not stated),2,-2,1,0
CC1=C(C#N)C(c2cc(Cl)ccc2OC(F)F)C(C#N)=C(C)N1,-1,-5,44*,0
COc1ccc(C(Nc2ccccn2)c2ccc3cccnc3c2O)cc1OC (configuration not stated),1,37,70*,-1
COCCCn1c(=O)[nH]c2ncc(-c3cccc(F)c3)nc21,0,14,-3,0
O=C(C1CCCO1)N1CCN(CC(O)c2ccccc2)CC1 (configuration not stated),-2,38,0,0
Cc1ccc2c(=O)cc(-c3cc(C(=O)O)cc4c3OCOC4)oc2c1,0,14,10,0
COC(=O)C1=C(C)N(c2ccc(OC)cc2)C(=O)/C1=C\c1ccc(C(=O)O)cc1,-1,1,-2,0
CC1=C(C(=O)OCc2ccc3c(c2)OCO3)C(c2ccccc2OC(C)C)NC(=O)N1 (configuration not stated),0,12,-9,1
CC12CCC(C(=O)Nc3ccc4c(c3)OCCO4)(CC1=O)C2(C)C (configuration not stated),0,2,62*,0
COc1ccc(C2SCC(=O)N2c2cccc(C(=O)O)c2)cc1 (configuration not stated),0,9,1,0
CCOC(=O)c1[nH]c(C)c(C(=O)Nc2cc(C)ccc2C)c1C,0,2,40*,0
Cc1ncn(-c2ccc(Nc3nccc(NC4CCN(C(=O)OC(C)(C)C)C4)n3)cc2)n1 (configuration not stated),1,7,46*,0
CC(C)(C)NC(=O)Cn1nc2c3ccccc3nc(C3CC3)n2c1=O,-1,-1,44*,0
O=C1C=CC2=C3c4cc(O)c(O)cc4C[C@@]3(O)COC2=C1,-1,88*,5,0
CCCCOc1ccccc1NC(=O)Cn1c(-c2nonc2N)nc2ccccc21,-1,-5,54*,0
COc1ccc(C(=O)N2CCN(CCNC(=O)C(=O)NCc3ccco3)CC2)cc1,-1,-7,-9,0
CC(C)(C)c1ccc(C(=O)Nc2ccccn2)cc1,-10,15,84*,0
Cc1cc(NC(c2cccc([N+](=O)[O-])c2)c2ccc3cccnc3c2O)no1 (configuration not stated),1,7,86*,-1
COc1cc(OC)cc(C(=O)Nc2ccc(NC(=O)c3cc(OC)cc(OC)c3)cc2)c1,1,1,43*,0
Cc1c(C(=O)Nc2ccc(Cl)c(Cl)c2)sc2ncn(Cc3cccc(F)c3)c(=O)c12,-1,27,-2,1
CCOC(=O)c1cnc2cc(Cl)c(OC)cc2c1Nc1ccc(F)cc1F,1,-3,3,0
CCCCCCCn1cnc2ccccc2c1=O,1,1,-6,0
SMILES,GPR151 activ,MITF inh,TEAD-YAP block,FBW7 activator
O=C(NC(NCCOC12CC3CC(CC(C3)C1)C2)(C(F)(F)F)C(F)(F)F)c1cccc(F)c1,0,12,-6,0
O=C(NCCCn1ccnc1)c1ccc(C#Cc2ccccc2)o1,2,4,35*,0
CN1CCN(C(c2ccccc2Cl)c2nnnn2Cc2ccco2)CC1 (configuration not stated),-2,20,-39,1
COCCCNCCOc1ccc(OCc2ccccc2)cc1,-2,47,-22,0
COc1ccc(-c2cncc3ccc(C(=O)N[C@H](C)c4ccccc4)nc23)cc1,1,15,61*,1
NC(=O)c1cccc(N2C(=O)C=CC2=O)c1,1,-7,7,0
O=C(/C=C\Nc1cccc(Br)c1)c1ccccc1,1,15,-54,0
CC1(C)CC(=O)N(CC(=O)O)c2ccccc2S1(=O)=O,-2,12,7,0
CCOC(=O)c1[nH]c(C)c(C(=O)Nc2cccc(C)c2C)c1C,1,8,42*,0
CCOc1ccc(/C=C/C(=O)Nc2ccccc2F)cc1,-9,-2,91*,0
Cc1ccn2c(-c3csc(Nc4cccc(O)c4)n3)c(C)nc2c1,0,4,49*,0
O=C1NC2(CCN(C(=O)c3cccc4cccnc34)CC2)Oc2ccccc21,0,-2,-8,23*
O=C(O)c1cc2c3c(c1)C1C=CCC1C(c1ccc(Cl)cc1)N3CC1CC=CC21 (configuration not stated),-1,88*,4,0
COc1ccc(-c2nc(SCC(=O)Nc3ccc4ccccc4c3)n[nH]2)cc1,0,-7,5,0
COc1cccc(/C=C2\N=C(c3ccccc3F)OC2=O)c1OC,1,-1,5,0
O=C1/C(=C/c2ccccc2)SC(=S)N1N1C(=O)c2ccccc2C1=O,-1,-9,1,0
CCOC(=O)c1c(Cl)ccc2cnc(Nc3ccc(-n4cnc(N5CCOCC5)n4)cc3)nc12,0,-1,59*,0
Cc1cc(NCc2cccc(C(F)(F)F)c2)nc(Nc2ccc(C(F)(F)F)cc2)n1,0,-4,10,0
COCCNC(=S)N/N=C/c1ccc(N2CCOCC2)cc1,-1,-1,64*,0
CN(C)C1C(=O)C(C(N)=O)=C(O)C2(O)C(=O)C3=C(O)c4c(O)ccc(Cl)c4C(O)C3CC12 (configuration not stated),1,36,.,0
CCOCCOc1cccc(C(=O)Nc2ccc3ccccc3c2)c1,-3,10,39*,1
CC(C)(C)c1ccc(OCC(=O)Nc2ccncc2)c(Br)c1,1,-7,34*,0
CC(C)(C)Nc1ncnc2c1cnn2-c1ccc(Cl)cc1,3,4,51*,0
COCCN1Cc2cccc(C(=O)Nc3ccc4nc(-c5cccnc5)[nH]c4c3)c2C1=O,0,2,-3,0
Cc1cccc(C(=O)Nc2c(C(=O)N3CCCCC3)cnn2-c2ccccc2)c1,2,6,13,0
Cc1cccc(C)c1NC(=O)c1nc(S(C)(=O)=O)ncc1Cl,0,-15,-25,0
Cc1ccc(-c2nc3cc(N)ccc3o2)cc1,-8,-3,54*,0
CCOc1ccc(C2NN=C(c3ccccc3)S2)cc1 (configuration not stated),-6,1,71*,0
Cc1cccc(C(=O)Nc2c(C(=O)N3CCN(C)CC3)cnn2-c2ccccc2)c1,-1,14,11,2.3*
Nc1nc(N2CCOCC2)nc2c1ncn2Cc1ccc(C(F)(F)F)cc1,0,0,-3,0
